# Results taken from the supplement of paper PMC12819154, “High-throughput peptide-centric local stability assay extends protein–ligand identification to membrane proteins, tissues and bacteria” (Nature Structural & Molecular Biology, 2025).
# Experiments:
# UniProt P0AEX5 = target: T1, UniProt P0AEX5; test: log2 fold change of tryptic peptide abundance, ligand vs vehicle (limited proteolysis) (log2 ratio); higher = more trypsin-susceptible (destabilized); settings: peptide sequence: EAVMDSVVR; peptide start residue: 177; ligand concentration: 5 mM; sample: E. coli desalted lysate; replicate design: treated before aliquoting
# T1 sequence (whole entry): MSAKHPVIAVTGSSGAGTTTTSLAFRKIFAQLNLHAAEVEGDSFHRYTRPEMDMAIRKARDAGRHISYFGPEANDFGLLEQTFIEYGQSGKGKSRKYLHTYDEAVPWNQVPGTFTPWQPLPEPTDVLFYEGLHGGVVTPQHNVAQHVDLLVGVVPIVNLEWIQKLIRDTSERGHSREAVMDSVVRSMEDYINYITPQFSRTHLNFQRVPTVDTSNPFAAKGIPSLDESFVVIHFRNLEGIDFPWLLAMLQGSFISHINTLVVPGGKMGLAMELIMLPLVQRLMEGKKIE
# Experimental: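 HT-PELSA: desalted E. coli K-12 BW25113 lysate (with 12 mM MgCl2) incubated with 5 mM ATP (pH 7) or water for 30 min at 25 C, then a 4 min trypsin pulse at 22 C. Peptides were quantified by DIA-MS (4 replicates). Value is the peptide log2 fold change (treated/control); negative = stabilized. Scale: negative = ligand-stabilized region.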
# UniProt O54950 = test: log2 fold change of pooled soluble protein (PISA), ligand vs vehicle (log2 ratio); higher = more thermally stabilized; settings: ligand concentration: 20 uM; assay format: PISA pool 52.9/55.5/58.6 C
# UniProt P31938 = test: as above; settings: ligand concentration: 20 uM; assay format: PISA pool 52.9/55.5/58.6 C
# UniProt P41241 = test: as above; settings: ligand concentration: 20 uM; assay format: PISA pool 52.9/55.5/58.6 C
# UniProt Q3UHJ0 = test: as above; settings: ligand concentration: 20 uM; assay format: PISA pool 52.9/55.5/58.6 C
# UniProt Q5F2E8 = target: T2, UniProt Q5F2E8; test: as above; settings: ligand concentration: 20 uM; assay format: PISA pool 52.9/55.5/58.6 C
# T2 sequence (whole entry): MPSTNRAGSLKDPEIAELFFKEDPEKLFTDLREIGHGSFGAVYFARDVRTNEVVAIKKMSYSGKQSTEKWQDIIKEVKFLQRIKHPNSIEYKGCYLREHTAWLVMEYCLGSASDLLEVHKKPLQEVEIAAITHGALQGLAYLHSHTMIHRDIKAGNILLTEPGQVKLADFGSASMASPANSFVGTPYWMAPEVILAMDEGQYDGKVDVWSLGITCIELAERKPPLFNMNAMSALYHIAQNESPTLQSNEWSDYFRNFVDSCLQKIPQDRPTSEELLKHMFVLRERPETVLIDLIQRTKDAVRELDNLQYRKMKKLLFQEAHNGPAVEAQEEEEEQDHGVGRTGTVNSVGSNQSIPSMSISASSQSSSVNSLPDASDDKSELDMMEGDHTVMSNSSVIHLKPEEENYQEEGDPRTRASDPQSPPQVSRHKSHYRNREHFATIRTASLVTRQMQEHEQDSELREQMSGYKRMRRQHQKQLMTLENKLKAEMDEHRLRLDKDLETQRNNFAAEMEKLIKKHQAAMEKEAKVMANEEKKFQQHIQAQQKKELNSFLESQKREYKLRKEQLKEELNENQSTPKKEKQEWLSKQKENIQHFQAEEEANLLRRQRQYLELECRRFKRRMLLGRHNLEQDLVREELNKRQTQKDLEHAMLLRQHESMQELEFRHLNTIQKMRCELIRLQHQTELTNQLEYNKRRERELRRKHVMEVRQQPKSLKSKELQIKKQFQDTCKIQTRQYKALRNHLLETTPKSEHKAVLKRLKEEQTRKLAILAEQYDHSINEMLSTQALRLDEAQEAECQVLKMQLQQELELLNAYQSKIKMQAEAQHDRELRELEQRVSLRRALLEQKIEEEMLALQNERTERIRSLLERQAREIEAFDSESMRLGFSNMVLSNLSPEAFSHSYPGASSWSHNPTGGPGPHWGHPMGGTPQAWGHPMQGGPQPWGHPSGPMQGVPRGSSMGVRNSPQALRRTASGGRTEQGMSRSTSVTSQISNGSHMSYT
# UniProt Q63932 = test: as above; settings: ligand concentration: 20 uM; assay format: PISA pool 52.9/55.5/58.6 C
# UniProt Q64464 = target: T3, UniProt Q64464; test: as above; settings: ligand concentration: 20 uM; assay format: PISA pool 52.9/55.5/58.6 C
# T3 sequence (whole entry): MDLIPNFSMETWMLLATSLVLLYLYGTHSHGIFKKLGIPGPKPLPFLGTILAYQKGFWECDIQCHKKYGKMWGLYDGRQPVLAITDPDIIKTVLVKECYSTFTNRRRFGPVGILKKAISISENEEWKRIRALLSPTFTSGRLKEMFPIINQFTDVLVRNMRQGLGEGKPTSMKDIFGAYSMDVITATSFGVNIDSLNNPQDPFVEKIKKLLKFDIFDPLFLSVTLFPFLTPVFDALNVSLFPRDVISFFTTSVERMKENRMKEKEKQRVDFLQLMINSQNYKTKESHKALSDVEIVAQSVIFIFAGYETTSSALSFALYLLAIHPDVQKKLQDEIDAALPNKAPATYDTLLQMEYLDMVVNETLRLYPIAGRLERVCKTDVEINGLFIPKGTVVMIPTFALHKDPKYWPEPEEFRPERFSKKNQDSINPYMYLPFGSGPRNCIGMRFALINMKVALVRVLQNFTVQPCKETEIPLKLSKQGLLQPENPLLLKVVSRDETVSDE
# UniProt Q6PIU9 = target: T4, UniProt Q6PIU9; test: as above; settings: ligand concentration: 20 uM; assay format: PISA pool 52.9/55.5/58.6 C
# T4 sequence (whole entry): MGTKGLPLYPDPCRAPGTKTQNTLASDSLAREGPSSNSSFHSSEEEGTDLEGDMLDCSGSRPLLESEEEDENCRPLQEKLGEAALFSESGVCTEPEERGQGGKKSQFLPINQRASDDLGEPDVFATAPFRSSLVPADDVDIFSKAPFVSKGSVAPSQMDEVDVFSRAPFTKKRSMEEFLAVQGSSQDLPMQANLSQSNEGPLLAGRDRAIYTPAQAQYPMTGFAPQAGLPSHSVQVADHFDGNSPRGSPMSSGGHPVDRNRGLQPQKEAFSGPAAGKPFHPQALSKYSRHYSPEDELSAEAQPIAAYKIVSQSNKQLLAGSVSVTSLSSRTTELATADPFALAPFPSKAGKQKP
# UniProt Q8BRK8 = test: as above; settings: ligand concentration: 20 uM; assay format: PISA pool 52.9/55.5/58.6 C
# UniProt Q8BTW9 = test: as above; settings: ligand concentration: 20 uM; assay format: PISA pool 52.9/55.5/58.6 C
# UniProt Q8BYY4 = target: T5, UniProt Q8BYY4; test: as above; settings: ligand concentration: 20 uM; assay format: PISA pool 52.9/55.5/58.6 C
# T5 sequence (whole entry): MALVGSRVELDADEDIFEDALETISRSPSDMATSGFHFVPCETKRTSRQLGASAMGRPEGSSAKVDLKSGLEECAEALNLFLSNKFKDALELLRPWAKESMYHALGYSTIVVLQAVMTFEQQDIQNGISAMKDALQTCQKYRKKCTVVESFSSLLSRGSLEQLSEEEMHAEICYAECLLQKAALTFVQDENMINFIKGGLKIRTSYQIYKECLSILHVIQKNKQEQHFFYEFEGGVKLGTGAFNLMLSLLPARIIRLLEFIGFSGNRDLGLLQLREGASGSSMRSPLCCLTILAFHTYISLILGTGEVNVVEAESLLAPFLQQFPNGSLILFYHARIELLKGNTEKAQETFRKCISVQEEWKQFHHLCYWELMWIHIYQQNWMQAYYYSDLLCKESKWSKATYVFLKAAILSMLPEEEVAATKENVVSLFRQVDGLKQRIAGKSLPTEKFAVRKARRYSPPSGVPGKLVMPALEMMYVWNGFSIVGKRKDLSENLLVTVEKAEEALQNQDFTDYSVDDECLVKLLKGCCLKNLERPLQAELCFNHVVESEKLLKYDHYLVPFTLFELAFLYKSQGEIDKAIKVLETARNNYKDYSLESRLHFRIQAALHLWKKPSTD
# UniProt Q9EQ20 = test: as above; settings: ligand concentration: 20 uM; assay format: PISA pool 52.9/55.5/58.6 C
# UniProt Q9JI10 = target: T6, UniProt Q9JI10; test: as above; settings: ligand concentration: 20 uM; assay format: PISA pool 52.9/55.5/58.6 C
# T6 sequence (whole entry): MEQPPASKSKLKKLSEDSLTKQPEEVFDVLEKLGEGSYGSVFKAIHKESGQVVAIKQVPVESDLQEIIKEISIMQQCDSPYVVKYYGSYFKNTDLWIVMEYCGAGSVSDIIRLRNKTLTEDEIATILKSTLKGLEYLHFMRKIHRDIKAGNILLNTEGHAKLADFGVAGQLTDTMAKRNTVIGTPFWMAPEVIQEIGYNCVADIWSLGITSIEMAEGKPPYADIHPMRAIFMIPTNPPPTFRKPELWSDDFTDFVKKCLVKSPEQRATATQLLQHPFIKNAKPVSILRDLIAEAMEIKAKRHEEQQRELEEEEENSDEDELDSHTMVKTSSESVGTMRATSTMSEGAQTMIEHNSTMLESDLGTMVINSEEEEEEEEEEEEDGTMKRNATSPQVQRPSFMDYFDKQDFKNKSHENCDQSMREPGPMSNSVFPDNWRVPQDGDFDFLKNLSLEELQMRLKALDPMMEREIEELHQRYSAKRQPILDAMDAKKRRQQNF
# UniProt Q9R092 = target: T7, UniProt Q9R092; test: as above; settings: ligand concentration: 20 uM; assay format: PISA pool 52.9/55.5/58.6 C
# T7 sequence (whole entry): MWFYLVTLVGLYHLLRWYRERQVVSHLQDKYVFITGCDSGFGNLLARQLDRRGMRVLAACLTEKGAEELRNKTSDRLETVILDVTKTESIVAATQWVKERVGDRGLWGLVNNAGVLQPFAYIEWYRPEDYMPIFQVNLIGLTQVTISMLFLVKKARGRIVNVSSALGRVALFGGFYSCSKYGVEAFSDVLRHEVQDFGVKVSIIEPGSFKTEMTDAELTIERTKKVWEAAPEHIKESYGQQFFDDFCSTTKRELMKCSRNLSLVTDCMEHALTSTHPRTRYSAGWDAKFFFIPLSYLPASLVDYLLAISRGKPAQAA
# UniProt Q9R257 = target: T8, UniProt Q9R257; test: as above; settings: ligand concentration: 20 uM; assay format: PISA pool 52.9/55.5/58.6 C
# T8 sequence (whole entry): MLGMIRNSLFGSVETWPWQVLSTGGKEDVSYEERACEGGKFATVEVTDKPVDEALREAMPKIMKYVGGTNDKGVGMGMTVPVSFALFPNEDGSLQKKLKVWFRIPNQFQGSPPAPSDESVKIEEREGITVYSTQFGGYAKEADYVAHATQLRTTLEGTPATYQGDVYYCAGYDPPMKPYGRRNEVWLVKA
# 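Wherever log2 fold change of tryptic peptide abundance, ligand vs vehicle (limited proteolysis) is given: lysate desalted by size exclusion to strip endogenous ATP, peptide intensities built from DIA-NN precursor signals, and peptides missing any value discarded before comparison.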
# UniProt Q8BTW9, sequence (Q8BTW9 whole entry): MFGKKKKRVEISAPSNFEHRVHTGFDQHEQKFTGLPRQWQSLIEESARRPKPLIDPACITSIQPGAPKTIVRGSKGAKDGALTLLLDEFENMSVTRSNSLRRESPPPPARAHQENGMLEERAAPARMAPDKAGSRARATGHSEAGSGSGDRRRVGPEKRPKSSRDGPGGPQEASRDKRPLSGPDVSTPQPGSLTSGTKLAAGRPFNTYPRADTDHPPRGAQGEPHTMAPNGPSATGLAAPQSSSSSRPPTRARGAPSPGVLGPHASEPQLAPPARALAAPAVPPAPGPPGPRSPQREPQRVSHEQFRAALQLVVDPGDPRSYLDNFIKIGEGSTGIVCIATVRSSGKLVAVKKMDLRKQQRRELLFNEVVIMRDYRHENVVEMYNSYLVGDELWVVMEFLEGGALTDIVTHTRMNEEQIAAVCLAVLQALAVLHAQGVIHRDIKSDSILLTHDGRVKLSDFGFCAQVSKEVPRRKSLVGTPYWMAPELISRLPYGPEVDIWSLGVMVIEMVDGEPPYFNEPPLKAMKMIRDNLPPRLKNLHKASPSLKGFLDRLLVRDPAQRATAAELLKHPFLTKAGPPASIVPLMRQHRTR
# UniProt P31938, sequence (P31938 whole entry): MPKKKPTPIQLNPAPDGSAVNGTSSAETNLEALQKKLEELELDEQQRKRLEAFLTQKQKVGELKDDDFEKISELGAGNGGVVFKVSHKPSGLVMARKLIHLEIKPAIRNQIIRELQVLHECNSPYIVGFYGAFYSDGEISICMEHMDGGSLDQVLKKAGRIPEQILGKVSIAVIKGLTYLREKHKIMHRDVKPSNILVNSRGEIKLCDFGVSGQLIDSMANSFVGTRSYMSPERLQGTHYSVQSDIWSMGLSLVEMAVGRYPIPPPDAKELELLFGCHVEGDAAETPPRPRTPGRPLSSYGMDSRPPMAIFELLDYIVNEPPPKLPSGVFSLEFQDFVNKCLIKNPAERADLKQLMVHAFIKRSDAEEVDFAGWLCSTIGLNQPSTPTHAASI
# UniProt O54950, sequence (O54950 whole entry): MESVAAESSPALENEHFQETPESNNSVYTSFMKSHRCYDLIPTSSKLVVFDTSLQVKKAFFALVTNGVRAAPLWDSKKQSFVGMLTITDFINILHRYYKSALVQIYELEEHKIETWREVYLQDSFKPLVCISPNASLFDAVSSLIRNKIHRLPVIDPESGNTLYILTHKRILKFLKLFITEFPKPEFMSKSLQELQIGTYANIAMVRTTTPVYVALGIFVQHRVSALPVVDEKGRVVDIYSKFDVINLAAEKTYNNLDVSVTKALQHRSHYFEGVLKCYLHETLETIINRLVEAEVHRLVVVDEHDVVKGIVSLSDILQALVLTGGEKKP
# UniProt Q8BRK8, sequence (Q8BRK8 whole entry): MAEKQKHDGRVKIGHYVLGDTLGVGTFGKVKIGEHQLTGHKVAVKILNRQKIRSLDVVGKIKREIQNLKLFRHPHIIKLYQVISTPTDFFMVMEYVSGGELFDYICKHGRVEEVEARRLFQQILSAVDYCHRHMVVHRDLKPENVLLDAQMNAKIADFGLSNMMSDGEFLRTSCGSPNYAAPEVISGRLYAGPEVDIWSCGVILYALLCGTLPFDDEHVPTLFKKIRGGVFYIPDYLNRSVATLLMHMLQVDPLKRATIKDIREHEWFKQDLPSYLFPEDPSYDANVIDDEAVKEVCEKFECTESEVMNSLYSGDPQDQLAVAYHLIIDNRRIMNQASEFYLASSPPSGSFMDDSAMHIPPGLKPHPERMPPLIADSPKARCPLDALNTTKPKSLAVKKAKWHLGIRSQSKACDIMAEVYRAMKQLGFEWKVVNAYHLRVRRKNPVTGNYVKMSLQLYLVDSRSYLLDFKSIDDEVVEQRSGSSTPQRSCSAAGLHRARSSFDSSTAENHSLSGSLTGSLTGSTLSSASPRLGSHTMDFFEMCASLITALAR
# UniProt Q63932, sequence (Q63932 whole entry): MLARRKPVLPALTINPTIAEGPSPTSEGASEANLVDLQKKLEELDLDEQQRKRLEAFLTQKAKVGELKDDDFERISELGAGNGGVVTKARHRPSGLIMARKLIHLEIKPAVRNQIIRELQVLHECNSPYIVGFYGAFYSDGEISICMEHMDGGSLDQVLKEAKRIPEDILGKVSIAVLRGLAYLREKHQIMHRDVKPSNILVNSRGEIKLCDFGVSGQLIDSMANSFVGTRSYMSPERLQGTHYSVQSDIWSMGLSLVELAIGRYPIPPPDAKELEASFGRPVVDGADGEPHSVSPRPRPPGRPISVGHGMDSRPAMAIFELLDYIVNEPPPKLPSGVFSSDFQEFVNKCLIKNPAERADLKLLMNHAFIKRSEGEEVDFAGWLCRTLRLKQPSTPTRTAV
# UniProt P41241, sequence (P41241 whole entry): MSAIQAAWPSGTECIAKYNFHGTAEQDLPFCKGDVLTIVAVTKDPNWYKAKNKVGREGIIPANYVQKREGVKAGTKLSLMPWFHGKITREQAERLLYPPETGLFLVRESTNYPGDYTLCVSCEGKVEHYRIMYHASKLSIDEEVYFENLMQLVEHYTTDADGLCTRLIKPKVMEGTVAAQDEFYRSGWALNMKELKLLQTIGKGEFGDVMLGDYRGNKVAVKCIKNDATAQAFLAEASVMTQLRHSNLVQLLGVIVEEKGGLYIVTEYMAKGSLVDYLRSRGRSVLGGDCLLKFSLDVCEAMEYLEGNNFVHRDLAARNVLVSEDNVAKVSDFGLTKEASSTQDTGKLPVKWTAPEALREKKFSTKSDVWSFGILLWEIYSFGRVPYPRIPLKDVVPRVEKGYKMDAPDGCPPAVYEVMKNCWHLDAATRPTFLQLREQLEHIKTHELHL
# UniProt Q3UHJ0, sequence (Q3UHJ0 whole entry, looked up): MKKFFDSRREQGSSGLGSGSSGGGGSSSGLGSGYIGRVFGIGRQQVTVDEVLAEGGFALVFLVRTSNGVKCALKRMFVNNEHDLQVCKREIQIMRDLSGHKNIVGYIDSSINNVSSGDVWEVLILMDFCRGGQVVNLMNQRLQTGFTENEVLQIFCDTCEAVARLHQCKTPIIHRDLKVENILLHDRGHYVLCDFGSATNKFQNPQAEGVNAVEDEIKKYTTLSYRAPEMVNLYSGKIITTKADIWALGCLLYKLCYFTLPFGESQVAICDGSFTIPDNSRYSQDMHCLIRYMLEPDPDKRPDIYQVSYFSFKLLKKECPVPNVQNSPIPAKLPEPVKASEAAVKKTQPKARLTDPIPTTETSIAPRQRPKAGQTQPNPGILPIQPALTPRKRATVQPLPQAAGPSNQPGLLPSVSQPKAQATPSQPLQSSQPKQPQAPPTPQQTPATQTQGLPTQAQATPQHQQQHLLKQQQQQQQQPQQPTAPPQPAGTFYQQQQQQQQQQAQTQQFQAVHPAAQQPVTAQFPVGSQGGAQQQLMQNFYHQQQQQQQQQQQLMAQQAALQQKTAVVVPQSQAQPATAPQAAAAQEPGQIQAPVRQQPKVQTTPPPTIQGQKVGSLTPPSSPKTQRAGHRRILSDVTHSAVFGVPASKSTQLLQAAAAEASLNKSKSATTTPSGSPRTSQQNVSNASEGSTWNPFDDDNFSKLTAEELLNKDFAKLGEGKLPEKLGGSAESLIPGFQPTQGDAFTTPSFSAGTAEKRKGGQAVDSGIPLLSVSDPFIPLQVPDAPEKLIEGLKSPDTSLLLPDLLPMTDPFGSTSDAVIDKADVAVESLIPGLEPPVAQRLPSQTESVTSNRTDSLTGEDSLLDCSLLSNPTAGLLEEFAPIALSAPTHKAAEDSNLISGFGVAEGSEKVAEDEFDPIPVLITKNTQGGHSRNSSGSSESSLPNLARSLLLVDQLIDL
# UniProt Q9EQ20, sequence (Q9EQ20 whole entry): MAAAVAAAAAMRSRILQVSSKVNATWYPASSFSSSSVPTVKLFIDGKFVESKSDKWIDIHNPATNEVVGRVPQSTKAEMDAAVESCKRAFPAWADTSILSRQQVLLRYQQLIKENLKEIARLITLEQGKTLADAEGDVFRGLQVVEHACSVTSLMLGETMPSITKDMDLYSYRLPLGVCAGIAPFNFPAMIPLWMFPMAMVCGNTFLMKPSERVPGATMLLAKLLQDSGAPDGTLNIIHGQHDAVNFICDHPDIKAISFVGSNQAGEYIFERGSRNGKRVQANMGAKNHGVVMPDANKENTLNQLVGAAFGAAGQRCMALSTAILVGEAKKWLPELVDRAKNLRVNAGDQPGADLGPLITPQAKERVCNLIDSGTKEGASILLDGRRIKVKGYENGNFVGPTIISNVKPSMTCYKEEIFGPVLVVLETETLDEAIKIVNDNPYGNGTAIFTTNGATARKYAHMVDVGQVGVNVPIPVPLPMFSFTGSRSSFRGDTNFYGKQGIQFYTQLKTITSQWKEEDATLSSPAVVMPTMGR
SMILES,log2 fold change (UniProt P0AEX5),log2 fold change of pooled soluble protein (UniProt O54950),log2 fold change of pooled soluble protein (UniProt P31938),log2 fold change of pooled soluble protein (UniProt P41241),log2 fold change of pooled soluble protein (UniProt Q3UHJ0),log2 fold change of pooled soluble protein (UniProt Q5F2E8),log2 fold change of pooled soluble protein (UniProt Q63932),log2 fold change of pooled soluble protein (UniProt Q64464),log2 fold change of pooled soluble protein (UniProt Q6PIU9),log2 fold change of pooled soluble protein (UniProt Q8BRK8),log2 fold change of pooled soluble protein (UniProt Q8BTW9),log2 fold change of pooled soluble protein (UniProt Q8BYY4),log2 fold change of pooled soluble protein (UniProt Q9EQ20),log2 fold change of pooled soluble protein (UniProt Q9JI10),log2 fold change of pooled soluble protein (UniProt Q9R092),log2 fold change of pooled soluble protein (UniProt Q9R257)
Nc1ncnc2c1ncn2[C@@H]1O[C@H](COP(=O)(O)OP(=O)(O)OP(=O)(O)O)[C@@H](O)[C@H]1O [adenosine 5'-triphosphate],0.659,,,,,,,,,,,,,,,
CN[C@@H]1C[C@H]2O[C@@](C)([C@@H]1OC)n1c3ccccc3c3c4c(c5c6ccccc6n2c5c31)C(=O)NC4 [staurosporine],,0.645,2.14,1.02,1.91,1.2,2.18,0.447,0.619,0.661,1.36,0.552,0.615,1.77,0.855,0.471
